Bioassay records (PubChem)
ELG1 genotox: genotoxicity induction in ELG1-luciferase HEK293T cells; AID 504466; HEK293T ELG1-luciferase reporter, luminescence, 16 h; actives 1.3% (n = 330,000); Potency, µM (series often up to 46 µM), most hits filed as activators; note: nearly all actives have a fitted effect of over 60% in size
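Quantitative HTS format in 1536-well plates. HEK293T ELG1-luciferase reporter cells receive test compound and are incubated 16 hr at 37 °C, 5% CO2; ONE-Glo added, 30 min room temperature, then luminescence read.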
NPC1 prom act: activates the NPC1 promoter. Huh7 NPC1 promoter luciferase reporter, 24 h. actives 2.4% (n = 320,000). Potency, µM (top dose mostly 9.22 µM), actives largely listed as activators. AID 485313; note: nearly all actives have a fitted effect of over 60% in size
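Huh7 cells stably carrying NPC1 promoter–luciferase, plated in Opti-MEM with 10% FBS for 2 h, were exposed to compound in DMSO for 24 h at 37 °C; luciferase reagent was added for 10 min and luminescence read.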
FLuc counter: firefly luciferase modulation, counter-screen for miR-21 project; P08659; purified FLuc, Km substrates, luminescence inhibition; Potency, µM (doses to about 57.5 µM), most hits filed as inhibitors; actives 6.9% (n = 360,000); AID 588342; note: nearly all actives have a fitted effect of over 55% in size
Target sequence (P08659 whole entry, looked up): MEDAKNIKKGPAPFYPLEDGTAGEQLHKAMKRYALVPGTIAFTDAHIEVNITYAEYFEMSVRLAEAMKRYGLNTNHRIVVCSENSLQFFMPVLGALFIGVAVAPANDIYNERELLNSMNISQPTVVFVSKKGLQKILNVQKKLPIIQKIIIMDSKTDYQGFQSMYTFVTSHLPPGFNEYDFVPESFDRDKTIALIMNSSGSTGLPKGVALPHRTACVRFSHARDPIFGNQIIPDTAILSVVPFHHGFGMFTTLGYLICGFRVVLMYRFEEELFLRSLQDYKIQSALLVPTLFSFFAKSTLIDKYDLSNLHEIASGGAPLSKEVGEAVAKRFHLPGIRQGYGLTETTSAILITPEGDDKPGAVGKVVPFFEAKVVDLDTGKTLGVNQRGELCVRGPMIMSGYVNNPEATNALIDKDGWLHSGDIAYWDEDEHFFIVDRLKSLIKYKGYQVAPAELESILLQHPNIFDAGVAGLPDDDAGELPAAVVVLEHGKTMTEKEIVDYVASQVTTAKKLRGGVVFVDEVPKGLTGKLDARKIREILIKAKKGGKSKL
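Biochemical qHTS of compounds, final roughly 60 µM downward over six points, against 10 nM purified firefly luciferase using Km concentrations of substrates (10 uM D-luciferin, 10 uM ATP) in Tris acetate pH 7.5 buffer; luminescence output.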
KinaseGlo FLuc: counter-screen: inhibitors of Kinase-Glo firefly luciferase; Q27757; actives 0.28% (n = 200,000); AID 1379; Potency, µM (highest dose often 38.3 µM), hits mostly inhibitors; Kinase-Glo luciferase, ATP luminescence, 8 min; note: nearly all actives have a fitted effect of over 60% in size
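Light output from Kinase-Glo luciferase with luciferin and 10 uM ATP in 50 mM imidazole pH 7.2, KCl, MgCl2, Tween 20, BSA; compound pin-delivered, 8-min ambient incubation, then luminescence read.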
Rab9 prom act: Rab9 promoter activation; Huh7 Rab9 promoter-luciferase reporter, luminescence, 24 h; Potency, µM (series often up to 9.22 µM), most hits filed as activators; actives 2.8% (n = 320,000); AID 485297; note: nearly all actives have a fitted effect of over 60% in size
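Luciferase signal after 10 min detection reagent at ambient indicates Rab9 promoter upregulation; stably transfected Huh7 cells were treated 24 h with compound in DMSO at 37 °C, 5% CO2.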
SMN2 splice up: enhancers of SMN2 splice variant expression; HEK293 SMN2-luciferase splicing reporter, luminescence, 30-36 h; actives 2.8% (n = 210,000); Potency, µM (titrated, usually from 46.1 µM), hits mostly activators; note: nearly all actives have a fitted effect of over 55% in size
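HEK293 cells carry an SMN2 minigene-luciferase reporter in which exon 7 inclusion puts luciferase in frame. Cells were seeded at 2000 cells/well, attached for 10-12 hours, then exposed to compounds for 30-36 hours at 37C before ONE-Glo luminescence.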
Hits are given with their value; - = inactive; ? = inconclusive; . = no result shown; [ ] = remark or other dose. The list is not random: actives were taken first. Their share in the collection is about 7.4%. Calls come from the whole dose curve; as a rule, active = well fitted curve in the direction sought with a large enough effect; inconclusive = small, poorly fitted or top-dose-only effect, or another doubt; inactive = no such curve, though single readings can be large; an effect the other way counts as inactive or inconclusive.

SMILES	ELG1 genotox	NPC1 prom act	FLuc counter	KinaseGlo FLuc	Rab9 prom act	SMN2 splice up
CCOCCCNC(=O)c1ccc2c(=O)n(CCc3ccccc3)c(=O)[nH]c2c1	.	.	-	.	.	-
COc1ccc(-c2nnc(N(C)C(=O)c3cccnc3)s2)cc1	?	?	13.5µM	-	?	-
COc1ccc(/C=C/C(=O)c2cccs2)cc1OC	.	.	.	-	.	.
CCOC(=O)c1sc2nc(-c3cccnc3)ccc2c1N	2.59µM	0.447µM	0.477µM	-	0.501µM	.
Cn1c(-c2cc3ccc(OC(=O)C(C)(C)C)cc3oc2=O)nc2ccccc21	?	?	?	-	?	?
OCC1OC([S-])[C@H](O)C(O)C1O.[Au+] (stereo partly specified)	.	.	.	-	.	-
O=C(NC(=S)Nc1ccc2c(c1)OCCO2)c1ccccc1	?	0.631µM	1.2µM	-	0.891µM	7.08µM
O=C(/C=C/c1ccc(Br)cc1)c1ccc(NC(=O)c2ccco2)cc1	-	-	?	-	-	-
COc1ccc(-c2nc3ccccc3nc2-c2ccccc2)cc1	-	-	-	-	-	.
O=C(Nc1ccncc1)Nc1ccc(F)c(Cl)c1	-	-	?	-	-	.
CCOc1ccccc1/C=N/NC(=O)c1ccc(Cn2cc([N+](=O)[O-])cn2)o1	-	-	-	-	-	-
O=C(O)c1ccc(-c2ccccc2)[nH]1	-	-	-	-	-	-
COc1ccc(C(CNC(=O)c2ccc(-c3nc4ccccc4s3)o2)N2CCCC2)cc1 (stereo unspecified)	-	-	19µM	.	-	.
N#C/C(=C\c1cccc(Cl)c1)C(=O)c1ccccc1	-	-	?	.	-	.
CC(C)n1c(/C=C/c2ccccc2)nc2ccccc21	?	?	2.4µM	-	?	11µM
CCOC(=O)c1c(S(=O)(=O)N2CCCC(C(=O)N3CCN(c4ccc(F)cc4)CC3)C2)c(C)n(C)c1C (stereo unspecified)	.	.	-	.	.	.
COc1ccc(C2C(=O)N(C3CCCCCC3)CC(=O)N2CCC2=CCCCC2)cc1 (stereo unspecified)	.	.	-	.	.	.
CC(=O)Nc1cccc(NC(=O)c2ccccc2OCc2ccccc2)c1	-	-	-	.	-	.
CCOc1ccc(Nc2ncnc3c2cnn3-c2ccc(F)cc2)cc1	.	.	-	.	.	.
CCN(CCS(=O)(=O)c1ccc(Cl)cc1)C(=O)Nc1ccccc1	-	-	-	.	-	.
CCOC(=O)C1CCN(S(=O)(=O)c2ccc(-c3nc4ccccc4s3)s2)CC1	?	-	21µM	-	-	-
O=C(/C=C/Nc1ccc(F)c(F)c1)c1cccs1	?	3.2µM	0.95µM	.	2.5µM	.
Cc1ccc(N2Cc3ccccc3C2=O)cc1	1.6µM	0.45µM	1.9µM	.	0.5µM	.
CCC(C)c1ccc(O)c(NC(=O)c2ncn[nH]2)c1 (stereo unspecified)	-	-	?	-	-	-
COc1cccc(C(=O)Nc2ccc(NC(=O)Cc3ccccc3)cc2)c1	-	-	-	.	-	.
SMILES	ELG1 genotox	NPC1 prom act	FLuc counter	KinaseGlo FLuc	Rab9 prom act	SMN2 splice up
COc1cc(/C=N/N2CCN(c3ccccc3OC)CC2)ccc1OC(C)=O	-	-	19µM	.	-	.
O=C(COc1ccccc1)Nc1cc(Cl)ccc1Cl	-	-	?	.	-	.
Cc1cc2c(cc3c(SCc4ccc(Cl)cc4)nncn32)o1	.	.	-	.	.	.
CCN1CCN(Cc2ccc(NC(=O)Nc3ccccc3Cl)cc2)CC1	18µM	4µM	6.7µM	-	3.5µM	?
Cc1ccc(C(=O)Nc2ccc(N3CCOCC3)nc2)cc1	-	-	-	-	-	-
Cc1noc(C)c1S(=O)(=O)N1CCc2nc(-c3ccccc3)c3c(c2C1)CO[C@@H](C)C3	.	.	.	-[7.66 µM]	.	-[9.22 µM]
Cc1nn(Cc2ccc(Cl)cc2)c(C)c1NC(=O)c1noc2c1CCCCC2	-	-	-	-	-	-
COc1ccccc1/C=N/NC(=O)c1cccc(OC(F)(F)C(F)F)c1	-	-	12µM	-	-	-
Cc1c(-c2ccc(O)cc2)nn(-c2ccc(O)cc2)c1-c1ccc(OCCN2CCCCC2)cc1	.	.	.	-	.	.
COc1cc(-c2nc3ccccn3c2/N=C/c2ccc(F)cc2)ccc1O	-	-	?	-	-	-
COc1ccc(/C=C/c2nc3ccccc3n2Cc2ccc(OC)c(OC)c2)cc1	2.1µM	1.6µM	0.43µM	?	0.79µM	.
CC(OC(=O)c1ccc(NC(=O)CC#N)cc1)C(=O)Nc1nc(-c2ccccc2)cs1 (stereo unspecified)	23µM	-	-	.	-	.
CC1=NOC(=O)/C1=C/c1ccc(N(C)C)cc1	-	-	7.6µM	.	-	.
Oc1c(Cl)cc(Cl)cc1CNc1ccc(Br)cn1	?	-	?	-	-	-
Cc1cccc(-c2noc(Cc3ccccc3)n2)c1	?	?	?	-	?	?
O=C(Nc1cccc(C(=O)OCc2cc(=O)n3c4c(sc3n2)CCCC4)c1)c1ccccc1	.	.	2.4µM	.	.	.
Cc1ccc(S(=O)(=O)N(C)C)cc1NC(=O)COC(=O)CCC1CCCC1	-	-	-	.	-	.
COc1ccc2c3c(c(=O)oc2c1)C1O[C@](CCCCN2C(=O)c4ccccc4C2=O)(Cc2cc(OC)c(OC)cc21)O3	.	-[1.84 µM]	-[11.5 µM]	.	-[1.84 µM]	.
Cn1cccc1C(=O)OCC(=O)Nc1ccc2c(c1)OCO2	?	3.5µM	17µM	-	2.8µM	?
Oc1ccc(/C=N/NC(=S)Nc2cccnc2)c(O)c1O	-	-	19µM	.	-	.
Cc1ccc(C(=O)c2sc(Nc3ccc(F)cc3)nc2N)c(C)c1	.	.	-	.	.	.
CCNC(=O)COc1ccc(F)cc1C(=O)c1cnn(-c2ccccc2)c1	-	-	-	.	-	.
CN1[C@@H]2CC[C@H]1CC(OC(=O)[C@@H](CO)c1ccccc1)C2 (stereo partly specified)	.	.	.	-	.	-
Nc1c(C(=O)NC2CCCC2)sc2nc(-c3cccs3)ccc12	?	-	-	-	-	-
FC(c1nc2ccccc2[nH]1)C(F)(F)F (stereo unspecified)	-	-	-	-	-	.
SMILES	ELG1 genotox	NPC1 prom act	FLuc counter	KinaseGlo FLuc	Rab9 prom act	SMN2 splice up
CC(=O)Nc1ccccc1-c1nc2ccccc2n(C(C)C(=O)Nc2cccc(C)c2C)c1=O (stereo unspecified)	.	.	-	.	.	.
COc1ccccc1NC(=O)CSc1nnc(Cc2ccccc2)o1	.	.	-	-	.	-
COc1ccc(NC(=O)c2cccc(F)c2)cc1Cl	9.2µM	3.5µM	13µM	-	?	?
Cn1cccc1C(=O)OCC(=O)Nc1ccc2c(c1)CCC2	21µM	?	?	-	?	-
CCOC(=O)c1ccc(N/C=C\C(=O)c2cccc(OC)c2)cc1	-	?	3µM	?	?	?
O=C(/C(C=Nc1cccc(C(F)(F)F)c1)=C(/O)c1ccco1)C(F)(F)F	?	-	24µM	-	-	?
O=C(/C=C/c1cccs1)Nc1cccnc1	?	?	5.4µM	?	2.8µM	18µM
CNC(=O)c1cc2c(s1)CCCCCC2	-	-	13µM	-	-	-
N=c1oc2ccc(Cl)cc2cc1C(=O)NC1CCCCCC1	-	-	?	.	-	.
CNC(=O)C1CCC(Cn2c(=O)c3sccc3n(CC(=O)N3CCCC3)c2=O)CC1 (stereo unspecified)	.	.	-	.	.	.
